From PubChem
The list is not random: actives were taken first. Their share in the collection is about 10%.
ELG1 repair inh: qHTS screen for small molecules that inhibit ELG1-dependent DNA repair in human embryonic kidney (HEK293T) cells expressing luciferase-tagged ELG1 | HEK293T ELG1-luciferase reporter, luminescence, 16 h; DNA damage induced by 5-fluorouridine | Potency, µM (top dose mostly 46.1 µM), without a hit: top-dose activity change, negative = inhibition, hits mostly inhibitors | 2.3% of 330,000 active; note: % is set by controls: 0 for no effect and ±100 for the full control effect; nearly all actives have a fitted effect of over 55% in size
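Quantitative HTS, concentration-response format. 2,000 cells/well co-treated with 5-fluorouridine and compound, 16 hr in 5% CO2 at 37 °C; ONE-Glo luminescence read after 30 min.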
MCF10A rerep: A quantitative high throughput screen for small molecules that induce DNA re-replication in MCF 10a normal breast cells; Potency, µM (titrated, usually from 46.1 µM), for the others: top-dose activity, positive = re-replication, actives largely listed as activators; 2.9% of 350,000 active; MCF 10A DNA re-replication, Hoechst nuclear intensity, 48 h; note: % of control where 0% means no effect; nearly all actives have a fitted effect of over 50% in size
SW480 rerep: A quantitative high throughput screen for small molecules that induce DNA re-replication in SW480 colon adenocarcinoma cells; SW480 DNA re-replication, Hoechst DNA content imaging, 48 h; Potency, µM (doses to about 46.1 µM), for the others: top-dose re-replication activation, hits mostly activators; 1.8% of 340,000 active; note: % of control where 0% means no effect; nearly all actives have a fitted effect of over 55% in size
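Readout is total intensity of Hoechst-stained nuclei, excited at 405 nm and collected at 500-530 nm. Compound treatment lasted 48 hr at 37 C in 5% CO2 before staining.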
RORg inh: qHTS for inhibitors of ROR gamma transcriptional activity. Nuclear receptor ROR-gamma (Mus musculus), P51450. Drosophila S2 Gal4-RORgamma UAS-luciferase reporter, 20 h. Potency, µM (titrated, usually from 53.6 µM), inactives show at the top dose activity change, negative = inhibition, usual class: inhibitors. 5.4% of 310,000 active. AID 2551, 2010; note: % is set by controls: 0 for no effect and ±100 for the full control effect; nearly all actives have a fitted effect of over 60% in size
Target sequence (P51450 whole entry, looked up, the tested form may be a part): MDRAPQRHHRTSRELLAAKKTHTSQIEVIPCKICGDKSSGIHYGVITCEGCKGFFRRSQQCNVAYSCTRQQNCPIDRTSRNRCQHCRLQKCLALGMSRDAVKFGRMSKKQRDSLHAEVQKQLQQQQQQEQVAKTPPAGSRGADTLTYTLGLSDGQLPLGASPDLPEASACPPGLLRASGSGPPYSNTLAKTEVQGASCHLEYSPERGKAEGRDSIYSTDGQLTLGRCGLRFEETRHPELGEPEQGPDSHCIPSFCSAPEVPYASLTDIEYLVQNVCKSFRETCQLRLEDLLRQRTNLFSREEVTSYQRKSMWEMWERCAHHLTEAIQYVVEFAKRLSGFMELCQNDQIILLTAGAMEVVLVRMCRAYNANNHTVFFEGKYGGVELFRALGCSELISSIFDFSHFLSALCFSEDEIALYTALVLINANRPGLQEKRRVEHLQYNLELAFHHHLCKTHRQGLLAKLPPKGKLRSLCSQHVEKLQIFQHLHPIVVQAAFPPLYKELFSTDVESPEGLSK
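Using a luciferase readout, inhibitors were identified by reduced reporter activity in Drosophila cells coexpressing a copper-inducible Gal4–ROR gamma fusion and UAS-driven Photinus luciferase, incubated 20 hr after 700 uM copper sulfate.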
VP16 counter: VP16 counterscreen qHTS for inhibitors of ROR gamma transcriptional activity | AID 2546, 2010 | Drosophila S2 Gal4-VP16 UAS-luciferase, luminescence, 20 h | Potency, µM (titrated, usually from 53.6 µM), inactives show top-dose activity, negative = inhibition, usual class: inhibitors | 3.5% of 310,000 active;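 note: Gal4-VP16 expression switched on by copper sulfate through the metallothionein promoter; % is set by controls: 0 for no effect and ±100 for the full control effect; nearly all actives have a fitted effect of over 50% in size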
* = called active by the depositor; [ ] = dose if it differs, or a comment. Calls come from the whole dose curve; as a rule, active = well fitted curve in the direction sought with a large enough effect; inconclusive = small, poorly fitted or top-dose-only effect, or another doubt; inactive = no such curve, though single readings can be large; an effect the other way counts as inactive or inconclusive. Potency is the fitted concentration of half-maximal effect.

Results for CCOC(=O)c1nnc(-c2ccc(C)cc2)nc1Oc1ccccc1Cl ?
ELG1 repair inh: 5%; MCF10A rerep: 2.3µM*; SW480 rerep: inconclusive; RORg inh: 7%; VP16 counter: 6.3µM*

How did CNC(=O)NC(=O)CSc1nnc(-c2ccco2)n1Cc1ccccc1 do in these assays?
ELG1 repair inh: -2%; MCF10A rerep: -1%; SW480 rerep: -5%; RORg inh: 36%; VP16 counter: -4%

Results for CCC(=O)NC(=S)Nc1ccc(NC(=S)NC(=O)c2ccccc2)cc1 ?
ELG1 repair inh: 3%; MCF10A rerep: -1%; SW480 rerep: 0%; RORg inh: 3.2µM*; VP16 counter: inconclusive

How did COc1cc(NC(=O)C2CCCN(S(=O)(=O)c3cccc4nsnc34)C2)cc(OC)c1 (stereo unspecified) do in these assays?
ELG1 repair inh: 23µM*; MCF10A rerep: 5%; SW480 rerep: -11%[9.22 µM]; RORg inh: inconclusive; VP16 counter: -9%

Results for COc1cc2c(cc1OC)C1(Nc3c-2c(C)nn3-c2ccccc2)C(=O)Nc2ccccc21 (stereo unspecified) ?
ELG1 repair inh: inconclusive; MCF10A rerep: inconclusive; SW480 rerep: -3%[9.22 µM]; RORg inh: -12%; VP16 counter: -14%

How did CCC(=O)Nc1c2c(nn1-c1cccc(Cl)c1)CS(=O)(=O)C2 do in these assays?
ELG1 repair inh: 0%; MCF10A rerep: -5%; SW480 rerep: -2%; RORg inh: -6%; VP16 counter: -1%

How did CC1Cc2cc(S(=O)(=O)N3CCC(C(=O)NCc4ccco4)CC3)ccc2N1C(=O)C1CCC1 (stereo unspecified) do in these assays?
ELG1 repair inh: -24%; MCF10A rerep: inconclusive; SW480 rerep: 2%; RORg inh: 24%; VP16 counter: -4%

How did CC(=O)Nc1ccc2[nH]c(C)cc(=O)c2c1 do in these assays?
ELG1 repair inh: 17%; MCF10A rerep: -2%; SW480 rerep: -4%; RORg inh: -19%; VP16 counter: 7%

What do the screens show for `C/C=C/COC(=O)c1[nH]c2c(c1C)C(=O)CC(c1ccco1)C2` (stereo unspecified)?
ELG1 repair inh: -2%; MCF10A rerep: inconclusive; SW480 rerep: inconclusive; RORg inh: 28%; VP16 counter: -13%

Results for CSCCC(NS(=O)(=O)c1ccccc1F)C(=O)NCCCn1nc(C)cc1C (stereo unspecified) ?
ELG1 repair inh: 1%; MCF10A rerep: 2%; SW480 rerep: -1%

Results for CC1Cc2cc(/C(O)=C3/C(=O)C(=O)N(CCCN4CCOCC4)C3c3ccc(C(C)C)cc3)ccc2O1 (stereo unspecified) ?
ELG1 repair inh: -1%; MCF10A rerep: 11%; SW480 rerep: 1%; RORg inh: 16%; VP16 counter: 0%

Results for CC(=O)Nc1ccc(S(=O)(=O)N2CCN(CC3CC4C=CC3C4)CC2)cc1 (stereo unspecified) ?
ELG1 repair inh: -2%; MCF10A rerep: 12%; SW480 rerep: 1.3µM*; RORg inh: 27%; VP16 counter: 4%

Results for O=C(N/N=C/c1cc([N+](=O)[O-])ccc1Cl)c1cc(-c2ccccc2)nc2ccccc12 ?
ELG1 repair inh: inconclusive; MCF10A rerep: 2%; SW480 rerep: -2%; RORg inh: 14%; VP16 counter: 3%

What do the screens show for `Nc1c(Cl)cc(N=Nc2ccccc2)cc1Cl`?
MCF10A rerep: 23µM*; SW480 rerep: 21%

What do the screens show for `C=CCNC(=S)NNC(=O)CCC(O)CCCCC` (stereo unspecified)?
ELG1 repair inh: 1%; MCF10A rerep: -2%; SW480 rerep: 1%; RORg inh: 10µM*; VP16 counter: -16%

What do the screens show for `COc1ccc(Cc2nnc(NC(=O)CSc3ccc(C)cc3)s2)cc1OC`?
ELG1 repair inh: -19%; MCF10A rerep: -2%; SW480 rerep: -6%; RORg inh: 11µM*; VP16 counter: inconclusive

How did Cc1noc(NS(=O)(=O)c2ccc(N/C=C/C(=O)c3ccc(F)cc3)cc2)c1C do in these assays?
ELG1 repair inh: inconclusive; MCF10A rerep: -3%; SW480 rerep: 2%; RORg inh: 8%; VP16 counter: -3%

What do the screens show for `COc1ccc(NC(=S)N(CCCN2CCCC(C)C2)Cc2cccs2)cc1` (stereo unspecified)?
ELG1 repair inh: 9%; MCF10A rerep: 28%; SW480 rerep: 0%; RORg inh: 11µM*; VP16 counter: -7%

What do the screens show for `O=C1CC(c2ccccc2)c2cc(O)ccc2O1` (stereo unspecified)?
ELG1 repair inh: 0%; MCF10A rerep: inconclusive; SW480 rerep: -4%; RORg inh: 11µM*; VP16 counter: -15%

What do the screens show for `Cc1cc(C)c(NC(=O)/C=C\C(=O)O)c([N+](=O)[O-])c1`?
ELG1 repair inh: -6%; MCF10A rerep: 15%; SW480 rerep: 0.16µM*; RORg inh: -12%; VP16 counter: -9%

What do the screens show for `CCCN(CC(=O)Nc1ccc(F)c(F)c1F)C(=O)c1ccc(=O)n(Cc2ccccc2)n1`?
ELG1 repair inh: -9%; MCF10A rerep: 1%; SW480 rerep: 4%

Results for O=C(NCCc1ccccc1)C1CCC(CNS(=O)(=O)c2cccs2)CC1 (stereo unspecified) ?
ELG1 repair inh: -20%; MCF10A rerep: 28%; SW480 rerep: -1%; RORg inh: 32%; VP16 counter: 6%

What do the screens show for `CCOc1ccc(/C=C/C(=O)Oc2ccc(OC)cc2)cc1`?
ELG1 repair inh: -4%; MCF10A rerep: 5%; SW480 rerep: 15µM*; RORg inh: -21%; VP16 counter: -20%

How did Cc1[nH]c2ccccc2c1C(=O)C(C)OC(=O)c1ccc([N+](=O)[O-])o1 (stereo unspecified) do in these assays?
ELG1 repair inh: 1%; MCF10A rerep: 23µM*; SW480 rerep: inconclusive; RORg inh: 14µM*; VP16 counter: -23%

How did CCCCn1c(SCC(=O)NCc2ccccc2)nc2ccc(N3CCOCC3)cc2c1=O do in these assays?
ELG1 repair inh: inconclusive; MCF10A rerep: 21%; SW480 rerep: 2%; RORg inh: inconclusive; VP16 counter: inconclusive

What do the screens show for `CN(C(=O)CCS(=O)(=O)c1ccc2c(c1)oc(=O)n2C)C1CCCCC1`?
ELG1 repair inh: 27%; MCF10A rerep: 12%; SW480 rerep: -17%; RORg inh: -10%; VP16 counter: -1%

How did CCOc1cc(C2C3=C(CC(C)(C)CC3=O)N(CCOC)C3=C2C(=O)CC(C)(C)C3)ccc1O do in these assays?
ELG1 repair inh: -21%; MCF10A rerep: 7%; SW480 rerep: -3%; RORg inh: 30%; VP16 counter: 14%

How did CCC(Cc1c(I)cc(I)c(O)c1I)C(=O)O (stereo unspecified) do in these assays?
MCF10A rerep: 2%; SW480 rerep: 0%; RORg inh: 6%; VP16 counter: 2%

Results for COc1ccc(NC(=O)NCCCCc2ccccc2)c(OC)c1 ?
ELG1 repair inh: -13%; MCF10A rerep: -14%; SW480 rerep: -6%; RORg inh: 5%; VP16 counter: -2%
